We go through eight molecules from PubChem BioAssay (NCI).

The panel holds about 83,000 compounds, 20% with a hit somewhere; the sample as a whole holds those more often.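 Negative percent growth values reflect cell death: -40 means 40% of the cells present at the start died, and -100 means all died.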 A number with no mark means an inactive call. Calls of active or inactive are those of the source. Rule for the calls: active = growth percent below 10; inactive = the rest.

Test in all cases: NCI-60 one-dose screen, 48 h (100 = growth as untreated, 0 = no growth, -100 = all killed)
Common to all, as to conditions: 10 µM unless noted

The subject of experiment [1] is DU-145 prostate.
For experiment [2], the system named is K-562 leukemia.
Experiment [3] concerns MALME-3M melanoma.
Experiment [4] relates to MDA-MB-231 breast.
For experiment [5], the system named is RXF 393 renal.
Experiment [6] relates to SF-268 CNS.
Experiment [7] deals with SF-295 CNS.
In experiment [8] the test system is SF-539 CNS.
In experiment [9] the test system is UACC-257 melanoma.
In experiment [10] the test system is M14 melanoma.
The test system of experiment [11] is HCT-15 colon.
Experiment [12] concerns HT29 colon.
The test system of experiment [13] is SNB-75 CNS.
For experiment [14], the system named is SNB-19 CNS.
Experiment [15] relates to U251 CNS.
In experiment [16] the test system is PC-3 prostate.
Experiment [17] deals with SK-MEL-5 melanoma.
In experiment [18] the test system is UACC-62 melanoma.
For experiment [19], the system named is LOX IMVI melanoma.
For experiment [20], the system named is SK-MEL-28 melanoma.

In the case of `O=C1Nc2ccccc2/C1=C\c1nc(-c2ccccc2F)n2ccccc12`, the growth in experiment [1] was -26.7% (active); in [2] it was 74.1%; in experiment [3], 34.4%; in experiment [4] it was 8.66% (active); in experiment [5], -42.7% (active); in experiment [6] it was 24.7%. Further, the growth was 38.1% in [7]; -1.95% (active) in experiment [8]; 45.7% in [9]; 53.4% in experiment [10]; 42.3% in experiment [11]; 11.6% in experiment [12]. Besides, the growth in experiment [13] is -68.2% (active); in experiment [14], 45.8%; in experiment [15], -3.26% (active); in experiment [16], 44.1%; in experiment [17] it was 37.8%; in experiment [18], 38.8%. In addition, the growth in experiment [19] was 13.6%; in experiment [20], 69.3%.

Turning to `N#CC1CCc2c(c(-c3cn[nH]c3C(F)(F)F)nc3c(F)cc4[nH]ncc4c23)C1` (stereo not given), the growth in experiment [1] is 48.2%; in experiment [2] it was 36.3%; in experiment [3] it was 18.1%; in [4], 20.3%; in experiment [5], 21.7%; in [6] it was 23.1%. Also, the growth in [7] was 73.8%; in [8], 20.4%; in experiment [9], 48.6%; in [10], 18.9%; in [11] it was 86.1%; in experiment [12] it was 42.1%. The growth in [13] is -4.91% (active); in experiment [14] it was 32.7%; in [15] it was 28.9%; in experiment [16], 43.6%; in [17], 6.54% (active); in experiment [18], 8.91% (active). Besides, the values for the growth in experiment [19] and in experiment [20] were 17.1% and 24.9%, respectively.

Take `COc1ccc2cc(-c3ccc(NC(C)=O)c(=O)o3)ccc2c1`: the growth in [1] was 103%; in experiment [2] it was 81.4%; in [3], 101%; in experiment [4], 110%; in experiment [5], 98.3%; in experiment [6] it was 95.5%. Besides, the growth is 100% in experiment [7]; 96.7% in experiment [8]; 89.3% in experiment [9]; 94.3% in experiment [10]; 100% in experiment [11]; 87.9% in experiment [12]. Besides, the growth in experiment [13] was 97.4%; in [14], 94.1%; in experiment [15], 96%; in experiment [16] it was 89.1%; in experiment [17], 102%; in [18], 94.8%. For the same molecule, the growth in experiment [19] and in [20] was 104% in each case.

`O=C1N(Cc2ccccc2Cl)c2ccccc2C12NN=C(c1cccc(Cl)c1)S2` (stereo not given): the growth is -46.2% (active) in experiment [1]; 10.1% in experiment [2]; -23.6% (active) in experiment [3]; -4.77% (active) in experiment [4]; -73% (active) in experiment [5]; 26.2% in [6]. The growth in experiment [7] is -44.9% (active); in experiment [8], 6.32% (active); in [9], 18.9%; in experiment [10], 4.67% (active); in experiment [11], 0.214% (active); in [12], 94.4%. Further, the growth in experiment [13] is 16.7%; in experiment [14] it was 20.9%; in experiment [15], -30% (active); in experiment [16], -64.3% (active); in experiment [17], 14.5%; in [18], -44.3% (active). Moreover, the growth was -19.4% (active) in experiment [19] and 7.1% (active) in [20].

As for `O=C1/C(=C/c2ccc(F)cc2)COc2ccc(O)c(O)c21`, the growth in [1] is 18.6%; in experiment [2], 10.6%; in experiment [3], -10.4% (active); in experiment [4], -12.1% (active); in [5], -3.02% (active); in experiment [6], 13.1%. For the same molecule, the growth is 75% in experiment [7]; -62.1% (active) in experiment [8]; 15.8% in experiment [9]; 37.5% in experiment [10]; -27.7% (active) in experiment [11]; 13.5% in [12]. For the same molecule, the growth in experiment [13] is 26.9%; in experiment [14] it was 33.4%; in experiment [15], 1.66% (active); in experiment [16], -0.716% (active); in experiment [17] it was 56.3%; in experiment [18], 7.26% (active). For the same molecule, the growth in experiment [19] is -85.2% (active); in [20] it was 44.1%.

Turning to `Cc1cnc(C(=O)NNc2nc3sc4c(c3c(=O)n2C)C(C)CCC4)cn1` (stereo not given), the growth in [1] was 7.49% (active); in experiment [2], 6.51% (active); in [3], -22.3% (active); in experiment [4], -3.01% (active); in experiment [5], -12.6% (active); in experiment [6], 5.92% (active). The growth was 8.03% (active) in experiment [7]; -21.1% (active) in [8]; -11.3% (active) in experiment [9]; -15.7% (active) in [10]; 15.9% in experiment [11]; -2.88% (active) in experiment [12]. For the same molecule, the growth is 1.63% (active) in experiment [13]; -14.8% (active) in [14]; -33.3% (active) in [15]; 8.78% (active) in [16]; -53.8% (active) in [17]; -20.8% (active) in experiment [18]. In addition, the growth in experiment [19] was -17.5% (active); in experiment [20] it was 8.43% (active).

As to `CCOC(=O)c1cnc2ccccc2c1Cl`, the growth is 98.3% in experiment [1]; 116% in experiment [2]; 126% in experiment [3]; 85.4% in experiment [4]; 127% in [5]; 99.5% in [6]. The growth in experiment [7] was 107%; in experiment [8], 85.9%; in experiment [9] it was 109%; in [10] it was 92.2%; in [11] it was 101%; in experiment [12], 101%. Moreover, the growth in experiment [13] is 78.2%; in experiment [14], 99.2%; in experiment [15] it was 102%; in experiment [16], 90.9%; in experiment [17], 88.1%; in [18] it was 95.2%. For the same molecule, the growth in experiment [19] was 86.2%; in experiment [20], 103%.

Take `CNC(=O)c1c(NC(=O)c2ccc(C(F)(F)F)cc2)sc2c1CCC(=O)C2`: the growth is 29% in [1]; 7.84% (active) in [2]; -9.54% (active) in experiment [3]; -37.1% (active) in experiment [4]; -7.89% (active) in [5]; 9.61% (active) in [6]. For the same molecule, the growth was -9.06% (active) in experiment [7]; -58.6% (active) in [8]; 1.26% (active) in experiment [9]; -11.6% (active) in [10]; -54.1% (active) in experiment [11]; 5.12% (active) in [12]. Also, the growth in experiment [13] is -17.4% (active); in [14], 2.58% (active); in experiment [15], -12.8% (active); in experiment [16] it was -30.9% (active); in [17], -71.6% (active); in experiment [18] it was -29.1% (active). In addition, the growth in [19] is 1.51% (active); in experiment [20], 4.24% (active).
